The values that follow come from ChEMBL document CHEMBL1201862, “PubChem BioAssay data set” (2004).

Out of some 57,000 sequences screened, about 2,500 (4.4%) were called active. Rule as the data show it: active = GI50 up to about 1.1 µM and inactive = higher. Only a sample is shown. Potency and affinity values are given separately.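 Compound exposure: 48 hours, 5 concentrations, 96-well plates. Here, GI50 denotes the concentration required for 50% inhibition of growth.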 Where only a bound is given, the exact number is not on record here.

The experiment relates to OVCAR-5. The experiment can be described thus: NCI tumour cell line growth inhibition, 48 h.
Regarding “mu-(1,7-nanodiamine-N,N')bis-(cis-aminedichloroplatimum (II)), CHEMBL2146215”, the GI50 is more than 100 µM. Regarding CISPLATIN, CHEMBL11359, the GI50 came out at 4.51 µM.

The substance “[Bis(aminomethyl)pentamethylenesilane]dichloropaltinum(II), CHEMBL2146202” showed a GI50 of 3.38 µM. Turning to “[Bis(aminomethyl)ethylmethylsilane]tetrachloroplatinum(IV), CHEMBL2146192”, the GI50 came out at 6.49 µM. The substance “[Bis(aminomethyl)pentamethylenesilane]tetrachloropaltinum(IV), CHEMBL2146204” registered a GI50 of 6.27 µM.

In turn, “cis-Bis[[(trimethylsilyl)methyl]amino]tetrachloroplatinum(IV), CHEMBL2146191” gave a GI50 of 30.3 µM. The value for “[Bis(aminomethyl)dimethylsilane]tetrachloroplatinum(IV), CHEMBL2146190” was 7.29 µM; that for “[Bis(aminomethyl)dimethylsilane]dichloroplatinum (II), CHEMBL2146201” was 30.5 µM. Consider “[Bis(aminomethyl)tetramethylenesilane]dichloropaltinum(II), CHEMBL2146205”, for which the GI50 was determined as 7.55 µM. Consider “[Bis(aminomethyl)tetramethylenesilane]tetrachloropaltinum(IV), CHEMBL2146189”, for which the GI50 was 4.22 µM.
